Measurements from PubChem BioAssay (NCATS).
Inconclusive results are not listed. Activity calls are given as the source filed them. Unless noted, calls come from the whole dose curve.

Key:
[1] = Validation screen for inhibitors of Lassa infection (AID 463096); conditions: Lassa virus infection, cell-based; series mostly up to 46.1 µM
[2] = Inducers of the Endoplasmic Reticulum Stress Response (ERSR) in human glioma: Validation (AID 504836; active = well fitted curve in the direction sought with a large enough effect; an effect the other way counts as inactive or inconclusive); conditions: human glioma cells, ER stress response reporter; series mostly up to 38.3 µM
Method in brief: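 Stably transfected U87-MG human glioma cells carrying a GRP78-based luminescent sensor were seeded at 1000 cells/well, pin-dosed with compounds and incubated 16 h. Luciferase reagent was then added, and end-point luminescence was read after 10 min at room temperature.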

[3] = qHTS for Inhibitors of the Functional Ribonucleoprotein Complex (vRNP) of Lassa (LASV) Arenavirus: LASV Primary Screen - GLuc reporter signal (AID 1347082; calls by dose curve; tested in HEK293 reporter line; note: nearly all actives have a fitted effect of over 60% in size); conditions: LASV minigenome vRNP, Gaussia luciferase reporter; series mostly up to 57.5 µM
[4] = qHTS for Inhibitors of the Functional Ribonucleoprotein Complex (vRNP) of Lassa (LASV) Arenavirus: Viability assay - alamar blue signal for LASV Primary Screen (AID 1347083; calls by dose curve; tested in HEK293 reporter line; note: nearly all actives have a fitted effect of over 80% in size); conditions: cell viability, alamar blue fluorescence (LASV minigenome counter-screen); series mostly up to 57.5 µM
[5] = qHTS for Inhibitors of the Functional Ribonucleoprotein Complex (vRNP) of Lymphocytic Choriomeningitis Arenaviruses (LCMV): Viability assay - alamar blue signal for LCMV Primary Screen (AID 1347085; calls by dose curve; tested in HEK293 reporter line; note: nearly all actives have a fitted effect of over 80% in size); conditions: alamar blue viability counter-screen, LCMV vRNP screen cells; series mostly up to 57.5 µM
[6] = biological target: Nucleoprotein (Lymphocytic choriomeningitis virus (strain Armstrong)) (UniProt P09992); assay: qHTS for Inhibitors of the Functional Ribonucleoprotein Complex (vRNP) of Lymphocytic Choriomeningitis Arenaviruses (LCMV): LCMV Primary Screen - GLuc reporter signal (AID 1347086); conditions: LCMV minigenome vRNP cell assay, Gaussia luciferase reporter; series mostly up to 57.5 µM; note: nearly all actives have a fitted effect of over 70% in size
Sequence of Nucleoprotein (Lymphocytic choriomeningitis virus (strain Armstrong)) (P09992 whole entry, looked up): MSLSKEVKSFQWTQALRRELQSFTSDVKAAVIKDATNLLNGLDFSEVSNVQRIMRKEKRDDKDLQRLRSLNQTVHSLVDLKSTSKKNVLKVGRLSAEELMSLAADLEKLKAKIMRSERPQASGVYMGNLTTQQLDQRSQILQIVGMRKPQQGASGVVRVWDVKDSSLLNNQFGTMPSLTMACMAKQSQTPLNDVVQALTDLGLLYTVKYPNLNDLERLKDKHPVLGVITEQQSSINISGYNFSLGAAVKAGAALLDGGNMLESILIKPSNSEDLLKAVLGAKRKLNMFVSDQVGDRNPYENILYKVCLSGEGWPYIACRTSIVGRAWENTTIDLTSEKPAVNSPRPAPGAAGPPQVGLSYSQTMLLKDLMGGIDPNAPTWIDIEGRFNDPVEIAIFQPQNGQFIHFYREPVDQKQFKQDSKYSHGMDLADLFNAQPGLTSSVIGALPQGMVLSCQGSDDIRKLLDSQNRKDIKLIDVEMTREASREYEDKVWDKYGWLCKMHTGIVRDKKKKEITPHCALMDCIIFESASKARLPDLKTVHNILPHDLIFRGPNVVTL

[7] = biological target: Alpha-galactosidase (Coffea arabica) (UniProt Q42656); assay: Counterscreen for Glucocerebrosidase Inhibitors: qHTS Assay for Coffee Bean alpha-Galactosidase at pH 4.5 (AID 957; active = well fitted curve in the direction sought with a large enough effect; an effect the other way counts as inactive or inconclusive); conditions: purified coffee bean alpha-galactosidase, fluorogenic substrate; series mostly up to 76.9 µM
Sequence of Alpha-galactosidase (Coffea arabica) (Q42656 whole entry, looked up): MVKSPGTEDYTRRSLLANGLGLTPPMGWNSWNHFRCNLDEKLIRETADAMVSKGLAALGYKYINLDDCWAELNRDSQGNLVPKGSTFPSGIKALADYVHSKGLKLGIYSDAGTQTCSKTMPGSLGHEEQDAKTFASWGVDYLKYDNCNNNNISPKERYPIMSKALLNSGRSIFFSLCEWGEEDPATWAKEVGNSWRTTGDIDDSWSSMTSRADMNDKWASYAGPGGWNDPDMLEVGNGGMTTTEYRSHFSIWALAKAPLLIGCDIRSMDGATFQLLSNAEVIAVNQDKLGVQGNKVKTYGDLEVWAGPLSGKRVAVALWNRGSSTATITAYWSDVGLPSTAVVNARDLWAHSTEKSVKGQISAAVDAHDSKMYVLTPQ
Method in brief: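 Green coffee bean enzyme (2 nM final) was incubated with compounds (0.7 nM to 77 uM) and 4-methylumbelliferyl alpha-D-galactopyranoside (80 uM final) in 50 mM citric acid, 0.005% Tween-20, pH 4.5, 20 min at room temperature; AC50 from Hill fits.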

Measured: Potency

Cc1ccc(C(=O)O[C@H](C(=O)O)[C@@H](OC(=O)c2ccc(C)cc2)C(=O)O)cc1 (tested in a mixture with another compound)
not listed: [7]
inactive: all other assays above

O=C(/C=C/c1ccc(O)cc1)c1ccc(O)cc1O
not listed: [7]
inactive: all other assays above

Cn1ccnc1
inactive: all assays above

CC(=O)N[C@H](C(=O)O)C(C)(C)SN=O
not listed: [7]
inactive: all other assays above

CCCCCCCCCCCCCCCCCC(=O)OC(CC(=O)O)C[N+](C)(C)C (stereo not given)
not listed: [7]
inactive: all other assays above

CSC(N)=NCCC[C@H](N)C(=O)O
not listed: [7]
inactive: all other assays above

CC1CN(S(=O)(=O)c2cccc3cnccc23)CCN1 (stereo not given)
not listed: [7]
inactive: all other assays above

CC(C)(C)c1onc(OCP(=O)(O)O)c1CC(N)C(=O)O (stereo not given)
not listed: [7]
inactive: all other assays above

O=C(O)[C@H]1NCCC[C@H]1C(=O)O
not listed: [7]
inactive: all other assays above

O=C(O)CCCC[C@@H]1CCSS1
not listed: [7]
inactive: all other assays above

OC(CN1CCN(c2cccc(Cl)c2)CC1)C(c1ccccc1)c1ccccc1 (stereo not given)
not listed: [7]
inactive: all other assays above

NC1(C(=O)O)CCc2cc(C(=O)O)ccc21 (stereo not given)
not listed: [7]
inactive: all other assays above

CCCCCCCCCCCCCCCCCCOC[C@H](COP(=O)([O-])OCC[N+](C)(C)C)OC
not listed: [7]
inactive: all other assays above

O=C1O/C(=C/Br)CCC1c1cccc2ccccc12 (stereo not given)
not listed: [7]
inactive: all other assays above
